# Laboratory results as given in PubChem BioAssay AID1259415 (National Center for Advancing Translational Sciences (NCATS), 2018).
# Out of some 410,000 compounds screened, about 18,000 (4.4%) were called active. Inconclusive results (about 7%) are left out. No stated cut-off is given here; in the data, active means activity change below about -60%; inconclusive means no clear call, values can overlap the other calls; inactive means above about -39%. What follows is part of a selection rich in actives, with near analogues and random picks from the rest.
# Assay: qHTS Assay for inhibitors of the human cytomegalovirus (HCMV)
# Conditions: HFF cells, HCMV-luciferase reporter, 72 h; at 57.5 µM; stronger effect = lower value
# Summary of the method: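 Luciferase read-out from HCMV-luciferase-infected HFFs (MOI 1 PFU/cell) 72 h post infection at 37C; compounds added after 16 h cell attachment; activity normalized between buffer-only basal and Salinomycin (10uM) inhibitor controls.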
# On the % scale 0 is the no-effect control and ±100 the full control effect.
row,Compound,"activity change, negative = inhibition"
1,CCN1/C(=C\c2ccc3ccccc3[n+]2CC)Sc2cc(C)ccc21,-99.8% (active)
2,Cc1ccc(S(=O)(=O)N2CCCCC2)cc1NC(=O)[C@@H]1CCCN1C(=O)c1cccs1,0% (inactive)
3,Cc1ccc(Cl)cc1N1CCN(S(=O)(=O)c2cc3[nH]c(=O)c(=O)[nH]c3cc2C)CC1,14.4% (inactive)
4,Cc1ccc(-c2cc(N)n(Cc3cccc(Cl)c3)n2)cc1,-21.8% (inactive)
5,Cc1ccc(-c2nnc(CN3CCN(C)CC3)o2)cc1,145% (inactive)
6,CC(C)(C)c1ccc(OCC(=O)N2CCC(c3nc4ccccc4s3)CC2)cc1,4.7% (inactive)
7,CC(C)(C)OC(=O)NNc1c2ccccc2nc2ccccc12,-89.2% (active)
8,CC[C@]12c3[nH]c4ccc(OC)cc4c3CCN1C(=O)C(CC(=O)NCCN1CCOCC1)C[C@@H]2C(=O)N1CCN(C(=O)C2CC2)CC1 (stereo partly specified),3.72% (inactive)
9,c1cncc(CNCCc2c[nH]c3ccccc23)c1,-8.49% (inactive)
10,CCc1ccc2oc(-c3ccc(C)c(NC(=O)/C=C/c4ccco4)c3)nc2c1,34.4% (inactive)
11,O=C(CCOc1ccccc1)N(Cc1cccnc1)c1nc2ccc(Cl)cc2s1,-5.41% (inactive)
12,CCOC(=O)c1c(NC(=O)COc2cc(C)ccc2C(C)C)sc(C)c1C,12.8% (inactive)
13,CCCCn1c(=N)c(S(=O)(=O)c2ccccc2)cc2c(=O)n3cccc(C)c3nc21,12.5% (inactive)
14,O=C(Nc1cccc(C(=O)O)c1)/C(=C\c1ccccc1)NC(=O)c1ccc(Br)o1,23.2% (inactive)
15,COc1ccc2c(c1)c(N1CCCC1=O)c(C(=O)Nc1ccccc1C(F)(F)F)n2C,-24.2% (inactive)
16,CC1=C(C(=O)Nc2ccccc2Cl)C(c2cccs2)n2ncnc2N1 (stereo unspecified),-15.8% (inactive)
17,CCc1ccc2oc(-c3ccc(NC(=O)c4cc5ccccc5o4)cc3)nc2c1,37.7% (inactive)
18,COc1ccc(NC(=O)CSc2nc3ccccc3n2CC(=O)N2CCCCC2C)cc1 (stereo unspecified),-20.6% (inactive)
19,Nc1nc(SCC(=O)Nc2ccc(Cl)c([N+](=O)[O-])c2)n[nH]1,-9.65% (inactive)
20,Cc1c(NC(=O)c2cc(=O)c3ccccc3o2)c(=O)n(-c2ccccc2)n1C,2.18% (inactive)
21,CCS(=O)(=O)N1CCc2cc(C(=O)N3CCN(c4ccccc4OC)CC3)ccc21,10.3% (inactive)
22,Cc1cccc(C)c1NC(=S)N1CCCCCC1,-64.3% (active)
23,Cc1ccc(Nc2ccc3cc(S(=O)(=O)N4CCCCC4)ccc3n2)cc1F,-90.2% (active)
24,CCCNC(=O)N1CCC2(CC1)CN(C(=O)CN1CCOCC1)[C@H](CO)c1[nH]c3cc(OC)ccc3c12,0.475% (inactive)
25,Cc1[nH]c(=O)c(C(=O)/C=C/c2ccccc2)c2c1CCCC2,-104% (active)
26,Cc1ccc(NC(=O)CSc2nnc3[nH]c(=O)cc(C)n23)cc1Cl,-38.5% (inactive)
